Assay outcomes (PubChem)
Mtb FBA inh: Mtb FBA enzyme inhibitors, primary screen, biochemical, fluorescence, strain H37Rv; AID 588726, 2011; 2.3% of 360,000 active; Fructose-bisphosphate aldolase (Mycobacterium tuberculosis (strain ATCC 25618 / H37Rv)), …; inhibition, % at 1 µM; purified M. tuberculosis FBA, fluorescence read-out;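 also: 0% = vehicle and 100% = reference inhibitor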
Target sequence (P9WQA3 whole entry, looked up): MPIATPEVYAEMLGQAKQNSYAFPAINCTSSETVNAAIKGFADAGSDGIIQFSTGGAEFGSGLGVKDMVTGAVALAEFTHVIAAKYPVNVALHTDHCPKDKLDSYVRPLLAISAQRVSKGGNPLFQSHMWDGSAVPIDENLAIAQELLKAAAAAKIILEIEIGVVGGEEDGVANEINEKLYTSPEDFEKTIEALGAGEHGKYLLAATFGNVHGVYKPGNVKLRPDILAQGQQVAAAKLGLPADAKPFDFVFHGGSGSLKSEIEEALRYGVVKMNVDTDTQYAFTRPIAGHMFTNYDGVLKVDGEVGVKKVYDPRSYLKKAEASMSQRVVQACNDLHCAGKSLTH
Mtb hypoxia rep: PubChem AID 1159583; M. tuberculosis hypoxia-regulated fluorescent reporter, fluorescence; fluorescence inhibition, % (test concentration not listed); 0.1% of 300,000 active; in the data active = fluorescence inhibition mostly above about 23%, no sharp cut-off; inactive = mostly below about 17%
DUSP3 inh: VHR1 phosphatase inhibitors, primary screen, biochemical, absorbance, uHTS | 0.52% of 290,000 active | recombinant VHR phosphatase, pNPP absorbance | inhibition, % at 13.3 µM | Dual specificity protein phosphatase 3 (Homo sapiens), P51452; in the data active = inhibition above about 50%
Target sequence (P51452 whole entry, looked up): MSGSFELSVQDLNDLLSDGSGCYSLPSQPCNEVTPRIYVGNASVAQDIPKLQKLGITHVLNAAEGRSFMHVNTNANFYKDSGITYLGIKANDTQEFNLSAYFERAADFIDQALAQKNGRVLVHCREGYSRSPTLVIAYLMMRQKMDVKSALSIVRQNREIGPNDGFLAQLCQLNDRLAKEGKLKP
Mtb bLac sens: beta-lactam sensitization of Mtb H37Rv, H37Rv. M. tuberculosis H37Rv growth with meropenem, percent inhibition. inhibition, % at 25 µM. 0.27% of 330,000 active. AID 434955, 2010; call rule not given here;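 also: growth measured after seven days incubation then overnight dye step; 0% = bacteria only wells and 100% = bacteria with antibiotic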
GDH-TPI counter-1: GDH-TPI coupling enzyme inhibitors, primary screen, artefact control for M. tuberculosis FBA inhibitor project, biochemical, absorbance, full deck. GDH-TPI coupled enzyme counterscreen, NADH absorbance. inhibition, % at 4.8 µM. 1.2% of 360,000 active; in the data active = inhibition above about 30%;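 also: 0% = DMSO wells and 100% = wells lacking the enzyme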
Mtb FBA confirm: M. tuberculosis aldolase blockers, biochemical, fluorescence, strain H37Rv, confirmation. inhibition, % at 1 µM. AID 651616, 2012. 78% of 5,600 active. purified M. tuberculosis FBA, fluorescence read-out. shares compounds with Mtb FBA inh;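 also: 0% = vehicle wells and 100% = reference inhibitor wells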
GDH-TPI counter-2: GDH-TPI coupling enzyme inhibitors, artefact control for M. tuberculosis FBA inhibitor project, biochemical, fluorescence, high throughput | shares compounds with Mtb FBA inh | GDH-TPI coupled enzyme counterscreen | inhibition, % at 1 µM | 81% of 5,600 active | AID 652141, 2013; in the data active = inhibition above about 10%
GDH-TPI DR: GDH-TPI coupling enzyme inhibitors, dose response, artefact control for M. tuberculosis FBA inhibitor project, biochemical, fluorescence, IC50; shares compounds with Mtb FBA inh; GDH-TPI coupled enzyme assay, artifact counterscreen; IC50, µM; 79% of 170 active; AID 652145, 2013; call rule not given here
* = called active by the depositor. Only some compounds are listed: those with a hit (about 3.6% of all), similar ones and a draw of the others. Rule as the data show it, unless noted: active = inhibition above about 27%; inactive = the rest.

How did CC1CN(C(C)CO)C(=O)c2cc(NC(=O)Nc3ccc(F)cc3)ccc2OC1CN(C)Cc1ccccc1 (stereo not given) do in these assays?
Mtb hypoxia rep: 5.1

How did COCCNC(=S)NN=Cc1c2ccccc2cc2ccccc12 do in these assays?
Mtb hypoxia rep: 13.5

How did CCCCCn1c(N)c(C(=O)NCCN2CCOCC2)c2nc3ccccc3nc21 do in these assays?
Mtb FBA inh: 65.0*; DUSP3 inh: 15.3; Mtb bLac sens: 77.9; GDH-TPI counter-1: 8.5; Mtb FBA confirm: active; GDH-TPI counter-2: active

What do the screens show for `O=C1C=CC(=NN=C(c2ccccc2)c2ccccc2)C=C1`?
Mtb FBA inh: 32.2*; Mtb FBA confirm: 80.5*; GDH-TPI counter-2: 66.6*

Results for CCCN(CC1CC1)C(=O)COC(=O)c1oc2ccc(OCC)cc2c1C ?
Mtb FBA inh: 41.9*; Mtb hypoxia rep: -13.9; Mtb bLac sens: 1.4; GDH-TPI counter-1: 9.5; Mtb FBA confirm: active; GDH-TPI counter-2: 185.6*

Results for Cc1c(C)n2c(SCC(=O)NC3CCCCC3)nnc2[nH]c1=O ?
Mtb FBA inh: 32.2*; Mtb hypoxia rep: 0.5; Mtb bLac sens: 0.8; GDH-TPI counter-1: 4.2; Mtb FBA confirm: -3.0; GDH-TPI counter-2: -4.4

What do the screens show for `Cc1c(C)c2ccc(OCC(=O)Nc3cccnc3)c(C)c2oc1=O`?
Mtb FBA inh: 60.4*; Mtb hypoxia rep: -1.1; DUSP3 inh: -8.2; Mtb bLac sens: 3.4; GDH-TPI counter-1: 13.8; Mtb FBA confirm: -2.1; GDH-TPI counter-2: 2.5

How did COCCCNC(=O)c1cc2c(-c3cccc(OC)c3)nn(C)c2s1 do in these assays?
Mtb FBA inh: 89.1*; Mtb hypoxia rep: -4.7; DUSP3 inh: 2.4; Mtb bLac sens: -11.1; GDH-TPI counter-1: 10.8; Mtb FBA confirm: 119.4*; GDH-TPI counter-2: 107.5*

Results for CCN(C(=O)COC(=O)c1cc(-c2cccs2)nc2ccccc12)C1CCS(=O)(=O)C1 (stereo not given) ?
Mtb FBA inh: 71.9*; Mtb hypoxia rep: -8.0; DUSP3 inh: 34.0; Mtb bLac sens: -4.0; GDH-TPI counter-1: 15.8; Mtb FBA confirm: 45.1*; GDH-TPI counter-2: 45.0*

Results for CCc1sc(C(=O)Nc2ccc3nc(C)sc3c2)cc1C ?
Mtb FBA inh: 1.7; Mtb hypoxia rep: -4.2; Mtb bLac sens: 65.1; GDH-TPI counter-1: 3.5

How did CCc1cc(=O)oc2cc(OCC(=O)N3CC[C@@]4(O)CCCC[C@H]4C3)ccc12 do in these assays?
Mtb FBA inh: 30.3*; DUSP3 inh: 32.8; Mtb bLac sens: -7.5; GDH-TPI counter-1: 28.4; Mtb FBA confirm: 64.2*; GDH-TPI counter-2: 48.4*

Results for Cc1ccc2nc(-c3cccc(N)c3)oc2c1 ?
Mtb FBA inh: 92.7*; Mtb hypoxia rep: 3.8; DUSP3 inh: 19.9; Mtb bLac sens: 99.0; GDH-TPI counter-1: 12.6; Mtb FBA confirm: 14.3; GDH-TPI counter-2: -0.2; GDH-TPI DR: 0.953*

Results for CC(=O)NC(=S)Nc1ccc(NC(=S)NC(=O)/C=C/c2ccco2)cc1 ?
Mtb FBA inh: -2.3; Mtb hypoxia rep: -6.8; DUSP3 inh: 8.4; Mtb bLac sens: -0.4; GDH-TPI counter-1: 27.9

How did C/C(C=NNC(=O)CSc1nc(C)cc(C)n1)=C/c1ccccc1 do in these assays?
Mtb hypoxia rep: 4.0

Results for COP(=O)(OC)c1nc(-c2ccc([N+](=O)[O-])cc2)oc1N1CCCCC1 ?
Mtb FBA inh: -2.6; Mtb hypoxia rep: 4.9; DUSP3 inh: 44.0; Mtb bLac sens: -2.2; GDH-TPI counter-1: 7.9

What do the screens show for `O=C(OC1CCOC1=O)c1cc(-c2cccs2)nc2ccccc12` (stereo not given)?
Mtb FBA inh: 44.0*; Mtb hypoxia rep: -3.2; DUSP3 inh: -10.8; Mtb bLac sens: -6.6; GDH-TPI counter-1: 5.7; Mtb FBA confirm: 8.6; GDH-TPI counter-2: 1.9

How did CCCOc1ccc(S(=O)(=O)N2CCOCC2)cc1[N+](=O)[O-] do in these assays?
Mtb FBA inh: 34.1*; Mtb hypoxia rep: -7.7; DUSP3 inh: 7.6; Mtb bLac sens: 1.7; GDH-TPI counter-1: -1.9; Mtb FBA confirm: 72.4*; GDH-TPI counter-2: 62.9*

What do the screens show for `C=CCn1c(-c2cc3c(s2)CCC(CC)C3)n[nH]c1=S` (stereo not given)?
Mtb FBA inh: 84.2*; Mtb hypoxia rep: 9.4; DUSP3 inh: 14.4; Mtb bLac sens: -2.6; GDH-TPI counter-1: -0.9; Mtb FBA confirm: 170.1*; GDH-TPI counter-2: 136.7*

How did C=C(C)COc1ccc2c(C)c(CCC(=O)N3C[C@H]4C[C@@H](C3)c3cccc(=O)n3C4)c(=O)oc2c1 do in these assays?
Mtb FBA inh: 70.3*; DUSP3 inh: 20.5; Mtb bLac sens: -3.3; GDH-TPI counter-1: 23.5; Mtb FBA confirm: 65.3*; GDH-TPI counter-2: 52.8*

How did COc1cc(/C=N/NC(=O)CNC(=O)c2ccncc2)ccc1O do in these assays?
Mtb FBA inh: -0.6; DUSP3 inh: 14.2; Mtb bLac sens: -1.1; GDH-TPI counter-1: 13.2

What do the screens show for `CN(C)c1ccc(C=NNC(=O)c2ccc(Cl)cc2)cc1`?
Mtb hypoxia rep: 6.9

How did CN(C)c1ccc(CNC(=O)C2(C)Cc3c(-c4ccc5c(c4)OCO5)ccnc3O2)cc1 (stereo not given) do in these assays?
Mtb FBA inh: 6.3; GDH-TPI counter-1: 10.1

How did COc1ccc2c(c1)cc(C(=O)N[C@@H](Cc1ccccc1)C(=O)N[C@@H](C)C(=O)O)n2C do in these assays?
Mtb FBA inh: 59.0*; Mtb hypoxia rep: -10.6; DUSP3 inh: 74.1; Mtb bLac sens: -5.8; GDH-TPI counter-1: 14.7; Mtb FBA confirm: 31.4*; GDH-TPI counter-2: 9.0; GDH-TPI DR: 2.45*

How did O=S(=O)(c1ccccc1)[C@@]1(c2ccccc2)CC2ON=C(c3cccc(-c4ccccc4)c3)C2C1 (stereo not given in full) do in these assays?
Mtb hypoxia rep: 9.7

Results for CCN1C(=O)C2C(c3ccc(-c4ccc5c(c4)OCO5)c(OC)c3)N[C@@](CC(C)C)(C(=O)OC)C2C1=O (stereo not given in full) ?
Mtb hypoxia rep: 7.3

How did CC(=NNC(=O)c1ccn(C)n1)c1ccc(NC(=O)C2CCC2)cc1 do in these assays?
Mtb hypoxia rep: 10.8

How did CC(C)OCCCNC(=O)c1c(N)n(N=Cc2cccs2)c2nc3ccccc3nc12 do in these assays?
Mtb hypoxia rep: 12.8
